Measurements reported in PubChem BioAssay (Tox21).
Inconclusive results are not listed. Calls of active or inactive are those of the source. Unless noted, calls come from the whole dose curve; as a rule, active = well fitted curve in the direction sought with a large enough effect in the repeat runs; inconclusive = weak or mixed curves; inactive = no such curve, though single readings can be large; an effect the other way counts as inactive or inconclusive.

Key:
[1] = qHTS assay for small molecule agonists of the p53 signaling pathway (AID 651631; calls by dose curve; note: nearly all actives have a fitted effect of over 15% in size)
Summary of the method: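 Beta-lactamase reporter activity under p53 response elements was quantified in HCT-116 cells by FRET fluorescence, following 16 h incubation with test compounds at 37 °C and 2 h substrate development at room temperature.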

[2] = qHTS assay for small molecules that induce genotoxicity in human embryonic kidney cells expressing luciferase-tagged ATAD5 (AID 651632); note: nearly all actives have a fitted effect of over 15% in size
Summary of the method: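 Quantitative HTS in HEK293T expressing luciferase-tagged ATAD5, whose levels rise upon DNA damage. Exposure ran 16 hr at 37C and 5% CO2, with luminescence read 30 min after Amplite addition at room temperature.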

[3] = qHTS assay for small molecule agonists of the p53 signaling pathway - cell viability (AID 651633; calls by dose curve;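 note: p53RE-bla HCT reporter cells with a stable beta-lactamase p53 reporter; series mostly up to about 83 µM; nearly all actives have a fitted effect of over 30% in size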)
Summary of the method: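 p53RE-bla cells, seeded at 4,000 per well and rested 5 h at 37 C/5% CO2, received compounds in DMSO for 16 h at 37 C. CellTiter-Glo was then added, and luminescence was read after 30 min at room temperature to gauge cytotoxicity.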

[4] = qHTS assay for small molecules that induce genotoxicity in human embryonic kidney cells expressing luciferase-tagged ATAD5 - cell viability (AID 651634; calls by dose curve; note: nearly all actives have a fitted effect of over 25% in size)
Summary of the method: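 After 15.5 hr incubation with compound at 37C, 5% CO2, HEK293T ATAD5-luciferase cells received CellTiter-Fluor reagent; fluorescence intensity was quantified following 30 min at 37C.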

[5] = qHTS assay for small molecule disruptors of the mitochondrial membrane potential - cell viability (AID 720634; calls by dose curve;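 note: human HepG2 liver cancer cells; series mostly up to about 83 µM; nearly all actives have a fitted effect of over 20% in size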)
Summary of the method: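 ATP-based luminescent viability readout (CellTiter-Glo, 30 min, room temperature) in HepG2 cells multiplexed with the m-MPI membrane potential dye; compound exposure lasted 1 hr at 37 C.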

[6] = qHTS assay for small molecule disruptors of the mitochondrial membrane potential (AID 720635)
Summary of the method: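 HepG2 cells (2,000/well) attached overnight at 37C, then took compound for 1 hr at 37C, 5% CO2. Mito-MPS dye was added for 30 min; fluorescence was read at 490/535 nm (monomers) and 540/590 nm (aggregates).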

[7] = qHTS assay to test for compound auto fluorescence at 590 nm (red) in HepG2 cells (AID 720674)
Summary of the method: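 Compound auto-fluorescence is scored relative to Rose Bengal sodium, measured at 540/590 nm in live HepG2 cultures after 1 hr compound contact (37 C, 5% CO2).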

[8] = qHTS assay to test for compound auto fluorescence at 535 nm (green) in HepG2 cells (AID 720675)
[9] = qHTS assay to test for compound auto fluorescence at 460 nm (blue) in HEK293 cells (AID 720678)
Summary of the method: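 HEK293 cells (2,000/well, medium with 10% dialyzed FBS) attached 4-5 hr, then exposed to compound overnight at 37C, 5% CO2. Blue fluorescence read at 405/460 nm, with triamterene as reference fluorophore.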

[10] = qHTS assay to test for compound auto fluorescence at 590 nm (red) in HEK293 cells (AID 720679)
Summary of the method: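 HEK293 cells (2,000/well, 10% dialyzed FBS) attached 4-5 hr, then dosed with compound or DMSO and incubated overnight at 37C, 5% CO2. Red fluorescence read at 540/590 nm, Rose Bengal sodium as reference fluorophore.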

Measured: Potency

CCCCCCCCCCCCCCCCN
inactive: all assays above

N#CCCCC(C#N)CCC#N (stereo not given)
inactive: all assays above

C[C@H](CN1CCCC1)C(=O)c1ccc(C(F)(F)F)cc1
inactive: all assays above

Nc1cccc2c(=O)[nH][nH]c(=O)c12
inactive: all assays above

C=CCCC
inactive: all assays above

Nc1ccc(F)cc1F
inactive: all assays above

CC(C)CCCCCCCOC(=O)c1ccc(C(=O)OCCCCCCCC(C)C)c(C(=O)OCCCCCCCC(C)C)c1
inactive: all assays above

CCc1cnc(C(=O)O)c(C(=O)O)c1
inactive: all assays above

CCC(=O)O[C@@H]1C[C@H]2CC[C@]1(C)C2(C)C
inactive: all assays above

CCCC(=O)OCCC(C)C
inactive: all assays above

O=C(O)CNc1ccccc1
inactive: all assays above

CNc1ccccc1
inactive: all assays above
